Laboratory results taken from publication PMC4552634, “A New Set of Chemical Starting Points with Plasmodium falciparum Transmission-Blocking Potential for Antimalarial Drug Discovery” (PLoS ONE, 2015).
About 3,200 (25%) of roughly 13,000 compounds showed an effect of 50% or more. The list shows a part of the results.

System: P. falciparum stage V gametocytes
Parameters: BacTiter-Glo ATP luminescence viability of purified stage V gametocytes in 384-well plates, per cent inhibition versus DMSO
Conditions: 48 h, 5 µM; inhibitor

First: COc1ccc2ncc(Cl)c(N3CCC(CCNCc4ccc5c(n4)NC(=O)CS5)CC3)c2c1.Cl [TCMDC-141958]
Second: COc1ccc2nccc(N3CCC(NCCNCc4ccc5c(n4)NC(=O)CS5)C3)c2n1 (centres unmarked) [TCMDC-134649]
The “% Inhibition” value of the first is lower: 0.05948% for the first, 67.81% for the second.

First: CC(C)(C)NS(=O)(=O)c1cc(C(=O)N2CCC(CCN3CCC(O)(c4cccc(C(F)(F)F)c4)CC3)(c3cccc(F)c3)CC2)c(Cl)cc1F [TCMDC-135886]
Second: CC(C)(C)NS(=O)(=O)c1cc(C(=O)N2CCC(CCN3CCC(C(=O)c4ccc(F)cc4)CC3)(c3cccc(F)c3)CC2)c(Cl)cc1F [TCMDC-135885]
The “% Inhibition” value of the first is higher: 93.87% for the first, 79.72% for the second.

Compared with `CC(=O)C1(c2ccccc2)CCN(CCC2(c3ccc(Cl)c(Cl)c3)CN(C(=O)Nc3cccc(C(F)(F)F)c3)CCO2)CC1` (centres unmarked) [TCMDC-135342], `O=C(Cc1ccccc1)NC(CCN1CCC(O)(c2cccc(C(F)(F)F)c2)CC1)c1ccc(Cl)c(Cl)c1` (centres unmarked) [TCMDC-141711] is lower in “% Inhibition” value: 34.05% for the first, 14.28% for the second.

First: CN(C)S(=O)(=O)c1ccc(N2CCN(CCC3(c4cccc(F)c4)CCN(C(=O)C(C)(C)C)CC3)CC2)c2nonc12 [TCMDC-135887]
Second: O=C(NC1CCN(CCC[C@]2(c3ccc(Cl)c(Cl)c3)CCCN(C(=O)c3ccccc3)C2)CC1)c1ccc(Cl)cc1 [TCMDC-141713]
The “% Inhibition” value of the first is higher: 8.489% for the first, -34.58% for the second.

First: COc1ccccc1NC(=O)Nc1ccc(-c2cccc(-c3nc4ccccc4[nH]3)c2)cc1 [TCMDC-133206]
Second: CC(=O)Nc1nc(C(=O)Nc2ccc(-c3ccc(-c4nc5c(C)cccc5[nH]4)cc3)cc2)cs1 [TCMDC-137125]
The “% Inhibition” value of the first is higher: 15.44% for the first, -51.44% for the second.

Going from `FC(F)(F)c1cc(Nc2ncnc3ccc(Br)cc23)ccc1OCc1ccccc1` [TCMDC-131923] to `c1ccc(Oc2ccc(Nc3ccnc4cc(-c5cccc(CN6CCOCC6)c5)ccc34)cc2)cc1` [TCMDC-138475], the “% Inhibition” value falls from 9.607% to -43.1%.

Compared with `c1cncc(Oc2ccc(Nc3ccnc4cc(-c5cccc(CN6CCOCC6)c5)ccc34)cc2)c1` [TCMDC-138490], `c1cncc(Oc2ccc(Nc3ccnc4cc(-c5cccc(CN6CCCCC6)c5)ccc34)cc2)c1` [TCMDC-138491] is higher in “% Inhibition” value: -4.813% for the first, 61.6% for the second.

First: CN1CCN(Cc2cccc(-c3ccc4c(Nc5ccc(Oc6cccnc6)cc5)ccnc4c3)c2)CC1 [TCMDC-138489]
Second: CN1CCN(Cc2cccc(-c3ccc4c(Nc5ccc(Oc6ccccc6)cc5)ccnc4c3)c2)CC1 [TCMDC-138476]
The “% Inhibition” value of the first is higher: 97.22% for the first, 95.08% for the second.

Going from `COCCNCc1nc(-c2ccc3c(Nc4ccc(F)c(O)c4)ccnc3c2)cs1` [TCMDC-138411] to `CN1CCN(Cc2nc(-c3ccc4c(Nc5ccc(F)c(O)c5)ccnc4c3)cs2)CC1` [TCMDC-138439], the “% Inhibition” value rises from 27.64% to 95.29%.

First: CN1CCN(Cc2cccc(-c3cc4nccc(Nc5ccc(Oc6ccccc6)cc5)c4cc3Cl)c2)CC1 [TCMDC-138460]
Second: CN1CCN(Cc2nc(-c3ccc4c(Nc5ccc(Oc6ccccc6)cc5)ccnc4c3)cs2)CC1 [TCMDC-138409]
The “% Inhibition” value of the first is lower: 0.7486% for the first, 54.56% for the second.

Compared with `Cc1ccc(O)cc1Nc1ccnc2cc(-c3csc(CN4CCN(C)CC4)n3)ccc12` [TCMDC-138459], `c1ccc(Oc2ccc(Nc3ccnc4cc(-c5csc(CN6CCCCC6)n5)ccc34)cc2)nc1` [TCMDC-138428] is lower in “% Inhibition” value: 29.46% for the first, -35.56% for the second.

Compared with `Oc1cc(Nc2ccnc3cc(-c4cccc(CN5CCCCC5)c4)ccc23)c(F)cc1Cl` [TCMDC-138433], `CC(=O)Nc1ccc(C(=O)N2CCN(c3ccnc4cc(Cl)ccc34)CC2)cc1` [TCMDC-133574] is lower in “% Inhibition” value: 38.27% for the first, -9.196% for the second.

Going from `Cc1ccc(/C=C2/SC(=Nc3ccccc3)NC2=O)c(C)c1` [TCMDC-124428] to `Cc1nn(-c2ccnc3cc(Cl)ccc23)c(C)c1C(=O)NCc1cc(Cl)cc(Cl)c1` [TCMDC-134231], the “% Inhibition” value falls from 45.43% to -2.069%.

First: CCOC(=O)c1cncc(/C=C/c2cc(C)cnc2N)c1 [TCMDC-134321]
Second: CCCC1N=C(N)N=C(N)N1c1ccc(C)cc1 (centres unmarked) [TCMDC-131297]
The “% Inhibition” value of the first is higher: 18.35% for the first, 8.167% for the second.

Compared with `CC(C)(C)C1CC(=O)CC2C(=O)N(C3CCCCC3)C(=O)C21` (centres unmarked) [TCMDC-139129], `COc1ccc2nccc(N3CCC(CCNCc4ccc5c(n4)NC(=O)CO5)CC3)c2n1` [TCMDC-141943] is higher in “% Inhibition” value: -1.455% for the first, 5.733% for the second.

Compared with `CC1(C)NC(N)=NC(=N)N1OCc1nc(N)nc(Nc2ccccc2)n1` [TCMDC-131613], `COc1ccc2nccc(N3CCC(SCCNCc4ccc5c(n4)NC(=O)CO5)C3)c2n1` (centres unmarked) [TCMDC-134206] is lower in “% Inhibition” value: 27.92% for the first, 10.7% for the second.

Going from `C=CCN1C(=O)C(C(C)=O)=C(O)C1c1ccccc1` (centres unmarked) [TCMDC-131675] to `N#Cc1ccc2c(c1)CCN(CCC1CCC(NC(=O)c3ccc(-c4ccccc4)s3)CC1)CC2` (centres unmarked) [TCMDC-139837], the “% Inhibition” value falls from 0.4612% to -13.04%.

Compared with `CC(C)C[C@@H](C(=O)Nc1ccc(Cc2ccc(NC(=O)[C@H](CC(C)C)N(C)C(=O)OC(C)(C)C)cc2)cc1)N(C)C(=O)OC(C)(C)C` [TCMDC-131871], `CCc1ccc(CN(Cc2ccc(C)cc2)Cc2ccc(NC(C)=O)cc2)cc1` [TCMDC-140034] is higher in “% Inhibition” value: 6.615% for the first, 13.22% for the second.

Compared with `N=C(N)NN=CC(=O)Nc1ccc(Br)cc1` [TCMDC-137562], `CCCN1CCN(CC(O)CNC(=O)Nc2ccc(Br)cc2)CC1` (centres unmarked) [TCMDC-134638] is higher in “% Inhibition” value: -7.978% for the first, 9.49% for the second.

First: CCN(CC)/C(=N/C(=N)Nc1ccc(Br)cc1)NCCCCCCN/C(=N\C(=N)Nc1ccc(Br)cc1)N(CC)CC [TCMDC-131814]
Second: CCN(CC)/C(=N/C(=N)Nc1ccc(C)cc1)NCCCCCCN/C(=N\C(=N)Nc1ccc(C)cc1)N(CC)CC [TCMDC-131810]
The “% Inhibition” value of the first is higher: 118.9% for the first, 116.5% for the second.

Going from `CC(C)(C)c1ccc(CNCCOc2ccc(Nc3nnc(-c4ccc(-c5ncc[nH]5)cc4)o3)c3ccccc23)cc1` [TCMDC-138667] to `COc1ccc2nccc(N3CCC(SCCNCc4ccc5c(n4)NC(=O)CS5)C3)c2n1` (centres unmarked) [TCMDC-134285], the “% Inhibition” value rises from -26.34% to -20.26%.

First: COc1ccc2nccc(N3CCC(NCCNCc4ccc5c(n4)NC(=O)CO5)C3)c2n1 (centres unmarked) [TCMDC-134548]
Second: COc1ccc2nccc(N3CCC(NCc4ccc5c(n4)NC(=O)CS5)CC3)c2n1 [TCMDC-134652]
The “% Inhibition” value of the first is higher: 51.99% for the first, 3.663% for the second.
